Screening results deposited in PubChem BioAssay by National Center for Advancing Translational Sciences (NCATS).
PNC inhibitor = blocks assembly of the perinucleolar compartment; 140,000 compounds, 3.1% hits; PC3M PTB-GFP, PNC prevalence imaging, 16 h; hits give low values; activity change (PNC), negative = inhibition, % at 10 µM; AID 2417;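 active = readout at or below -70, meaning at least 70% loss of cells showing the perinucleolar compartment, a nuclear body marking cancer cells; inconclusive = readout between -30 and a set limit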
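PC3M cells stably expressing PTB-GFP, 750–1000 cells/well, treated 16 h at 37 °C with compound (23 nl of library stock), in duplicate. After paraformaldehyde fixation and Hoechst stain, imaged at 20x; PNC prevalence scored by image analysis.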
ALDH1A1 inh = ALDH1A1 (human) enzyme inhibition | P00352 | Purified ALDH1A1, NADH fluorescence, propionaldehyde substrate | Potency, µM (highest dose often 75.3 µM), usual class: inhibitors | 220,000 compounds, 7.3% hits
LMNA splice mod = changes lamin A minigene splicing in HeLa cells; HeLa LMNA splicing GFP/RFP minigene ratio, 48 h; AID 1487; 200,000 compounds, 0.01% hits; Potency, µM (highest dose often 46.1 µM), usual class: inhibitors; active = well fitted inhibition curve with a large enough effect in the signal ratio, with a control signal flat, not every such curve was filed as active; inconclusive = small, poorly fitted or top-dose-only effect, or effect the other way, or a change in a side signal; the % refers to the signal ratio
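Read-out is the ratio of GFP to DsRed2 object intensity, acquired by 488 nm laser-scanning cytometry on HeLa lamin A-EGFP minigene reporter cells. Compound incubation 48 hrs at 37 °C in Opti-MEM with 2% FBS; DMSO 0.5% final.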
ALOX12 inhib = inhibitors of human 12-lipoxygenase (ALOX12); purified 12-hLO, xylenol orange hydroperoxide absorbance; AID 1452; Potency, µM (series often up to 57.1 µM), most hits filed as inhibitors; 150,000 compounds, 0.12% hits; active = well fitted inhibition curve with a large enough effect; inconclusive = small, poorly fitted or top-dose-only effect; note: nearly all actives have a fitted effect of over 55% in size
Target sequence (P18054 whole entry, looked up): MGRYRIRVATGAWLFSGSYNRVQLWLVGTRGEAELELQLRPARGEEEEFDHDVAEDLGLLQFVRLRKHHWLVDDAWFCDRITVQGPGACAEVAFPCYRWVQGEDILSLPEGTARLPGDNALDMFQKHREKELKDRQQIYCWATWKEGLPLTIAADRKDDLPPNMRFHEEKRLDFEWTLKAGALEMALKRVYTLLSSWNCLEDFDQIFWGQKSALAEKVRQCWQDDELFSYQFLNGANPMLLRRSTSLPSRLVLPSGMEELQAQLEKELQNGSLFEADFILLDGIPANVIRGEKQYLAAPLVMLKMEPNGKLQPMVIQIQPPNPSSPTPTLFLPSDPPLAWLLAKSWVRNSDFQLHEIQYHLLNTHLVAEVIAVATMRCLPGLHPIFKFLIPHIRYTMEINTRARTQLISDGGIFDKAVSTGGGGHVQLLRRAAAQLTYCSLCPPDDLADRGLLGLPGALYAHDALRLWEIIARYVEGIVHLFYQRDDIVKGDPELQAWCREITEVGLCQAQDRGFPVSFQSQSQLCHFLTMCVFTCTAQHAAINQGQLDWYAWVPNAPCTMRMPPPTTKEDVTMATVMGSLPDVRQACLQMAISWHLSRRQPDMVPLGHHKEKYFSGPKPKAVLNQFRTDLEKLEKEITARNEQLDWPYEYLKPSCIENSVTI
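150 nM 12hLO, 25 mM Hepes pH 7.0 + 0.01% Triton X-100; cpd preinc 15 min RT; 40 uM arachidonic acid, 30 min RT; Fe-XO 30 min; A573/A405 ratio as read-out.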
HPGD inh = inhibitors of human 15-hydroxyprostaglandin dehydrogenase (HPGD). P15428. purified HPGD, NADH fluorescence kinetic, PGE2 substrate. Potency, µM, actives largely listed as inhibitors. 150,000 compounds, 4.3% hits
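NADH formation kinetics: reaction with 30 uM PGE2 and 1 mM NAD+ (final), 20 nM enzyme, Tris-HCl pH 8 with Tween 20, after 15 min compound preincubation at room temperature. Fluorescence change, last versus first of five reads.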
Numbers stand for hits; n = inactive; u = inconclusive; x = not tested or not shown; [ ] = dose if it differs, or a comment. Sampled rows, rich in hits. Any-hit rate of the full collection: about 10%. Unless noted, calls come from the whole dose curve; as a rule, active = well fitted inhibition curve with a large enough effect (not every such curve was filed as active); inconclusive = small, poorly fitted or top-dose-only effect, or another doubt; inactive = no such curve, though single readings can be large or run the other way.

SMILES	PNC inhibitor	ALDH1A1 inh	LMNA splice mod	ALOX12 inhib	HPGD inh
CCc1ccc(NC(=O)CC2C(=O)Nc3c2c(=O)n(C)c(=O)n3C)cc1 (configuration not stated)	n	100µM	n	n	n
COCCCNC(=S)Nc1ccccc1[N+](=O)[O-]	x	22.4µM	x	x	x
CCOC(=O)N1CCC(NC(=O)c2cnn(-c3ccc(C)cc3)c2C2CCN(C(=O)OC(C)(C)C)CC2)CC1	x	x	n	x	x
COc1cc(/C=C(\C#N)C(=O)NCCc2ccccc2)cc(OC)c1O	x	n	x	x	x
N#Cc1cccc(NC(=O)N2CCCC3(CCN(C(=O)c4ccco4)CC3)C2)c1	x	22µM	x	n	n
O=C(CSCc1c(F)cccc1Cl)NCCSCc1ccco1	x	u	n	x	x
O=S(=O)(c1ccc2c(c1)OCCO2)N1CCC(c2nc3ccc(Cl)cc3[nH]2)CC1	n	u	u	n	n
CC(C)(C)OC(=O)N[C@@H](CC(=O)OCc1ccccc1)C(=O)O	x	n	u	x	x
O=S(=O)(NC1CCc2ccccc21)c1ccc(S(=O)(=O)N2CCCC2)cc1 (configuration not stated)	n	14µM	n	n	n
COc1cccc(CNC(=O)c2cc(S(=O)(=O)N3CCCCC3)cn2C)c1	x	x	n	x	x
O=C1c2ccccc2C(=O)C1c1ccnc2ccccc12	n	n	n	n	n
CC(C)Cn1c(SCC(=O)N2CCc3ccccc3C2)nc2cc(Cl)ccc2c1=O	n	10µM	u	n	n
Cc1c(C(=O)N2CCN(Cc3ccccc3)CC2)sc2ncnc(N3CCOCC3)c12	n	25µM	n	n	n
CN(C)S(=O)(=O)c1ccc(S(=O)(=O)N(CC(=O)Nc2ccccc2)CC2CCCO2)cc1 (configuration not stated)	n	u	n	n	n
COc1ccc(/C=C2/C(=O)ON=C2c2ccccc2)cc1OC	n	22.4µM	u	n	10µM
O=[N+]([O-])c1cccnc1N1CCC(c2cc(-c3ccc(Cl)cc3Cl)n[nH]2)CC1	n	n	u	n	n
COc1ccc(/C=N/NC(=O)C(C)n2cnc3ccccc3c2=O)cc1 (configuration not stated)	-119	n	n	n	n
Cc1c(O)ccc(C(=O)COc2ccc(F)cc2)c1O	n	18µM	n	n	x
CC(C)N(C(=O)CSc1nc2ccccc2n1Cc1ccc(F)cc1)C(C)C	u	25.1µM	u	n	n
CCn1c(C)cc(/C=C2\NC(=O)N(Cc3ccccc3)C2=O)c1C	n	8.9µM	n	n	n
C=CCNC(=O)NC(=O)COC(=O)/C(C#N)=C/c1ccc(OC)cc1	x	25µM	n[9.22 µM]	x	x
O=[N+]([O-])c1ccc2nc(NCCCO)nc(-c3ccccc3)c2c1	n	n	n	n	14µM
CC(C)c1ccc(C(=O)N2CCN(c3cnn(C)c(=O)c3Cl)CC2)cc1	x	u	n	x	x
CCOc1ccccc1CNC(=O)C1CCN(C(=O)c2sccc2-n2cccc2)CC1	n	0.63µM	u	n	n
CCOC(=O)c1ccc(N2CSC3=C(C#N)C(c4ccc(OC)cc4OC)CC(=O)N3C2)cc1 (configuration not stated)	n	14µM	n	u	n
SMILES	PNC inhibitor	ALDH1A1 inh	LMNA splice mod	ALOX12 inhib	HPGD inh
CSc1nsc(SCC(=O)Nc2nc3ccc(C)cc3s2)n1	n	40µM	n	n	n
CC1(C(=O)NCc2ccccn2)C=CCN1C(=O)c1ccccc1 (configuration not stated)	-119	n	n	n	n
CCN(CC)c1ccc(N=Cc2ccc([N+](=O)[O-])o2)cc1	u	u	u	n	n
O=S(=O)(c1ccc(N2CCOCC2)cc1)N1CCOCC1	n	n	n	n	n
CCOC(=O)c1[nH]c2c(c1C)C(=O)CC(c1ccco1)C2 (configuration not stated)	-108	u	u	n	n
O=C(N/N=C/c1ccccn1)c1[nH]c2ccc([N+](=O)[O-])cc2c1-c1ccccc1	x	4.5µM	n	x	x
O=C(Cc1ccccc1)Nc1ccc(N2CCCCC2)cc1	x	n	x	x	x
Nc1cc(S(=O)(=O)C(F)(F)F)ccc1C(=O)O	-127	n	n	n	n
CCn1c(=O)c2c(cnn2C)c2ccccc21	n	n	u	n	32µM
CC1=CCC(C(=O)O)C(C(=O)Nc2nc3ccc(S(C)(=O)=O)cc3s2)C1 (configuration not stated)	n	0.224µM	n	n	n
NNC(=O)CC12CC3CC(C1)CC(n1ncnn1)(C3)C2	n	2.8µM	n	n	n
Cc1cc(NC(=O)CSc2ncc(C(=O)Nc3ccc(F)cc3)c(=O)n2C)no1	x	x	n	x	x
CCOC(=O)C1CCN(C(=O)c2nn(-c3ccc(C)cc3)c(=O)n(C)c2=O)CC1	x	x	n	x	x
CCOc1ccc(C(C)=O)cc1N1C(=O)C2C3C=CC(C3)C2C1=O (configuration not stated)	u	n	n	n	n
CC1(C(=O)CSc2nc3ccccc3[nH]2)CCC(=O)O1 (configuration not stated)	-100	n	n	n	n
O=C(Nc1nccs1)c1csc2c1CCCC2	n	u	u	n	25.1µM
N#C/C(=C\c1ccc(N2CCOCC2)o1)C(=O)Nc1ccc(O)cc1	x	20µM	u	x	x
Cn1c(C[C@@H](O)c2nc3ccccc3n2C)nc2ccccc21	x	n[13.5 µM]	x	n[11.4 µM]	n
O=C(/C=C/C=C/c1ccc2c(c1)OCO2)N1CCCCC1	x	u	x	n	16µM
Cc1ccc2c(=O)c(C(=O)c3ccccc3)cn(CC(=O)NCc3ccccc3)c2n1	x	x	n	x	x
CN(C)C(CNC(=O)/C=C/c1cccc(Cl)c1)c1ccccc1 (configuration not stated)	x	n	n[9.22 µM]	x	x
O=C1COc2ccc(C(=O)C[n+]3cccc(O)c3)cc2N1	x	20µM	n	x	x
CCOC(=O)CN1C(=O)N[C@@H](c2ccc(Br)cc2)C(C(=O)OC)=C1C	x	n[13.5 µM]	n[9.22 µM]	n[11.4 µM]	n
Cc1c(C#N)c(N=CN(C)C)c(C(=O)c2ccccc2)n1-c1ccc(Br)cc1	n	n	n	n	n
CCOc1ccc(OCCN2CCCCC2)cc1	-88	n	n	n	n
CCOC(=O)c1c(NC(=O)CCC(=O)N2CCOCC2)sc2c1CC(C)(C)OC2	u	u	n	n	n
COCCN(C(=O)COc1ccc(Cl)cc1)c1nnc(-c2cccnc2)s1	-100	n	n	n	n
CCCCn1c(=O)c2c(c3ccccc31)OCC(=O)N2	n	20µM	n	n	n
[O-]/C(=C(\C(=S)Nc1cccc2ccccc12)[n+]1cccc(CO)c1)c1ccc(Cl)s1	x	12.6µM	x	x	x
O=C1[C@H]2CCC=C[C@H]2[C@H](c2ccccc2Br)N1Cc1ccccc1	x	u	x	n[0.00818 µM]	n
